# CtBP-E1A inh = inhibitors of CtBP/E1A interaction. AlphaScreen GST-E1A/His-CtBP binding, 1536-well; hits give low values. activity change, % (no concentration beside the values). 340,000 compounds, 0.49% hits. AID 651724; in the data active = activity change below about -65%; inconclusive = mostly about -30% to -63%
#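 Protein mix (5X: 125 nM each GST-E1A, His-CtBP) was incubated with pinned compound 2 h at 37 deg C in dark, in 50 mM Tris pH 8.0 buffer with 300 mM NaCl. Glutathione donor and nickel acceptor beads followed; AlphaScreen signal read after 1 h.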
# Apoferritin bind = candidate novel general anesthetic via apoferritin binding; Potency, µM (series often up to 77.5 µM), for inactives: at the highest dose activity change, negative = displacement, usual class: inhibitors; 350,000 compounds, 0.074% hits; AID 485281; P02791; apoferritin/1-aminoanthracene competitive binding, fluorescence; also: potency is read from the fitted curve at half-maximal effect; nearly all actives have a fitted effect of over 20% in size
# Target sequence (P02791 2-175 limits assumed): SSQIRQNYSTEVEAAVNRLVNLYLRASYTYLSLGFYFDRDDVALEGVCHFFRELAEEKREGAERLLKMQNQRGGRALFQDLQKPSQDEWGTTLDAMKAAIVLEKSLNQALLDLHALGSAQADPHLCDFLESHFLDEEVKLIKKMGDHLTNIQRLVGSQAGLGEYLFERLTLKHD
#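 Concentration-response curves derived by four-parameter Hill fitting of normalized fluorescence, where compounds displaced 1-AMA from 10 uM horse apoferritin following a brief 10 min room-temperature incubation; propofol titration acted as positive control.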
# GALK inhibitor = blocks human galactokinase activity; 270,000 compounds, 0.007% hits; Potency, µM (doses to about 57.5 µM), inactives show top-dose activity change, negative = inhibition, usual class: inhibitors; Purified GALK, Kinase-Glo residual ATP luminescence; AID 1868; P51570; also: potency is read from the fitted curve at half-maximal effect
#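 Galactose (100 uM) and ATP (35 uM) were turned over by 5 nM GALK for 1 h at RT. Kinase-Glo Plus then converted the remaining ATP into a luminescent signal.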
# Eya2 phos inh = Eya2 (human) phosphatase inhibition; recombinant Eya2, OMFP fluorescence dephosphorylation (OMFP is methylfluorescein phosphate); Potency, µM (highest dose often 76.9 µM), without a hit: top-dose activity, negative = inhibition, actives largely listed as inhibitors; 330,000 compounds, 0.006% hits; AID 488837; also: potency is read from the fitted curve at half-maximal effect
# Target sequence (O00167 whole entry, looked up): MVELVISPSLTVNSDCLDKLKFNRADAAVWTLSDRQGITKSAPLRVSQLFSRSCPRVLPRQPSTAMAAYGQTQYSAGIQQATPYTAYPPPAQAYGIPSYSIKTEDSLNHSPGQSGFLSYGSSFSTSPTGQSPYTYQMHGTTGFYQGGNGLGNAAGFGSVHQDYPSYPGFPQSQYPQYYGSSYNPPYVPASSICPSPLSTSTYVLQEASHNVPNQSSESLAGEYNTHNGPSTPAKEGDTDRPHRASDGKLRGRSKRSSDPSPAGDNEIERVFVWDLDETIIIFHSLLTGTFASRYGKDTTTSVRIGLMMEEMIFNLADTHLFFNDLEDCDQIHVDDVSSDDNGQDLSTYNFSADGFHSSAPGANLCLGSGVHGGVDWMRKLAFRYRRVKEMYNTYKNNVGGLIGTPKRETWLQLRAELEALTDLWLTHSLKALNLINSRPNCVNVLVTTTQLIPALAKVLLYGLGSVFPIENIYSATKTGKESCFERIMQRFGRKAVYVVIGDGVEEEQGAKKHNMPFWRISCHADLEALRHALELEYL
#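 Eya2 (0.2 uM) preincubated 10 min at ambient with compound, then OMFP substrate added at 50 uM; 10 min reaction in 50 mM HEPES pH 7.5, 50 mM NaCl, 5 uM MgCl2, 0.05% BSA, 1 mM DTT. Fluorescence read at Ex 485/Em 525 nm.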
# JMJD2E inh = inhibitors of human JMJD2E histone demethylase; JMJD2E catalytic domain, FDH-coupled NADH fluorescence (FDH is formaldehyde dehydrogenase); Potency, µM (highest dose often 57.1 µM), for the others: at the highest dose activity change, negative = inhibition, usual class: inhibitors; 230,000 compounds, 1.6% hits; active = well fitted inhibition curve with a large enough effect, not every such curve was filed as active; inconclusive = small, poorly fitted or top-dose-only effect, or another doubt; inactive = no such curve, though single readings can be large or run the other way;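 also: potency is read from the fitted curve at half-maximal effect; 0% = wells with enzyme and -100% = buffer wells without enzyme; nearly all actives have a fitted effect of over 50% in size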
# Six1-Eya2 inh = blocks human Six1 binding to Eya2. 360,000 compounds, 0.56% hits. Q15475+O00167. AID 651725. AlphaScreen GST-Six1/His-Eya2 binding, biochemical; hits give low values. activity change, % (concentration not given with the values); in the data active = activity change below about -65%; inconclusive = mostly about -30% to -63%
#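 Six1/Eya2 binding was read as AlphaScreen signal after compounds were pinned into GST-Six1 plus His-tagged Eya2 (5X stock 250/500 nM) in pH 8.0 Tris/NaCl/TCEP buffer, beads added, then incubated 1 h, 37 C, dark.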
# Starred values were filed as active, the others as inactive; u = inconclusive; x = not tested or not shown; [ ] = another dose, or the depositor's remark. Shown is part of a subset that was picked to be rich in hits. Unless noted, calls follow the shape of the dose curve; as a rule, active = well fitted curve in the direction sought with a large enough effect; inconclusive = small, poorly fitted or top-dose-only effect, or another doubt; inactive = no such curve, though single readings can be large; an effect the other way counts as inactive or inconclusive. Unless noted, % is scaled to controls: 0 for no effect and ±100 for the full control effect.
SMILES,CtBP-E1A inh,Apoferritin bind,GALK inhibitor,Eya2 phos inh,JMJD2E inh,Six1-Eya2 inh
CCOc1ccc(-c2nonc2NC(=O)c2oc3cc(C)ccc3c2C)cc1,x,-18%,x,x,x,x
CC(C)(C)c1ccc(NC(=O)CSc2nnc3scc(-c4ccccc4)n23)cc1,x,-3%,x,x,x,x
Cc1ccccc1OC1C=CC(c2ccccc2)OC1CO (stereo not given),x,-6%[15.3 µM],x,x,x,x
CCc1ccc(CNC(=O)CSCc2cnn(-c3ccccc3)c2-n2cccc2)cc1,x,8%,x,x,x,x
CCc1ccc(OCC2c3cc(OC)c(OC)cc3CCN2C(=O)c2ccc(S(=O)(=O)N3CCCC3)cc2)cc1 (stereo not given),x,6%,x,x,x,x
N#C/C(=C\c1cc(Cl)c(OCc2ccc(Cl)cc2)c(Cl)c1)C(N)=O,x,-16%,-3%,-23%,1%,x
NC(=O)c1c(N)sc2c1CCCC2,0,2%,1%,-11%,u,-8
Clc1ccc(N=c2ssnc2Cl)cc1,15,-5%,-1%,9%,10µM*,7
CCS(=O)(=O)N1Cc2ccccc2CC1C(=O)Nc1nc(C)cs1 (stereo not given),12,-7%,-8%,16%,-7%,2
O=C(NCCCN1CCOCC1)C(=O)N/N=C/c1ccccc1Cl,x,32%,-1%,10%,1%,1
COc1ccccc1NC(=S)NN=C(C)c1ccccn1,-81*,x,x,x,x,-72*
O=C(N/N=C/c1ccccn1)c1ccc(Br)cc1,-65*,-2%,x,13%,3%,u
Fc1ccc(-n2cc(-c3ccccc3)c3c(NC4CCCCC4)ncnc32)cc1,x,-10%,x,x,x,x
Cc1ccc(C(C)C)c(OCc2ccc(C(=O)N/N=C/c3cccc(O)c3O)cc2)c1,-22,u,-1%,-7%,4.5µM*,-22
NC(=S)NN=Cc1nccc2c(N)cccc12,-88*,x,x,x,x,-93*
COc1cc(OC)c(OC)cc1/C=N/N(C)c1ccccc1,u,343%,0%,5%,-3%,-66*
CC(Cc1ccc(O)c(O)c1)C(C)Cc1ccc(O)c(O)c1 (stereo not given),-5,x,x,x,22µM*,-5
O=C(c1cccs1)N1CCC(c2nc3c(nnn3Cc3cccc(Cl)c3)c(=O)[nH]2)CC1,-1,-5%,1%,-3%,x,-68*
CCN=c1scc(C)n1/N=C/c1ccc(O)c(O)c1O,u,u,1%,-8%,11µM*,u
Cc1oc(-c2ccc(C(=O)Nc3cccc(C(F)(F)F)c3)cc2)nc1CSc1ccccc1,x,-9%,x,x,x,x
CCc1ccccc1N1CSC2=C(C#N)C(c3ccccc3F)CC(=O)N2C1 (stereo not given),9,u,2%,-2%,32µM*,-4
O=c1c2c(-c3ccccc3)csc2ncn1/N=C/c1cccc([N+](=O)[O-])c1O,-72*,u,-1%,3%,-7%,u
CCc1cccc(C)c1NC(=O)CSc1nc(C)cc(C)c1C(=O)Nc1ccccc1,x,-18%,x,x,x,x
C=CCNC(=O)N1CCc2nc(COc3ccccc3)c3c(c2C1)CO[C@@H](C)C3,x,x,x,x,2%[11.4 µM],x
C=C(C)C(=O)/C=C/c1ccc(Br)cc1,x,x,x,x,4%,x
SMILES,CtBP-E1A inh,Apoferritin bind,GALK inhibitor,Eya2 phos inh,JMJD2E inh,Six1-Eya2 inh
O=C(/C=C\NCC(=O)c1ccccc1)c1ccc2ccccc2c1,-16,-19%,1%,15%,18µM*,-11
O=[N+]([O-])c1ccc(O)c(/C=N/NC(=S)Nc2ccc(Cl)cc2Cl)c1,-22,-1%,x,-4%,8.9µM*,-17
Cc1cc(C)n(-c2nc(Nc3ccccc3)nc(-n3nc(C)cc3C)n2)n1,u,-4%,-3%,8%,-5%,-28
COc1ccc(CCNC(=O)CSc2nn3c(=O)c(C)nnc3s2)cc1OC,u,-1%,3%,-1%,x,-25
O=C(Nc1ccc2oc(-c3cccnc3)nc2c1)c1ccc(-c2ccccc2OC(F)(F)F)o1,x,-8%,x,x,x,x
C/C(=N\NC(=O)CSCc1ccc([N+](=O)[O-])cc1)c1ccccc1O,-5,-12%,0%,-3%,25µM*,-9
COc1ccc(CN2C(=O)c3cccnc3C2Nc2cc(Cl)ccc2OC)cc1 (stereo not given),-6,2%,-9%,2%,14µM*,-8
Cc1ccc2oc(-c3ccccc3)c(O)c(=O)c2c1,x,x,x,x,14µM*,x
COC(=O)C1(C(=O)OC)CC2=CCC3C(=O)N(c4ccccc4)C(=O)C3C2Cc2ccccc2[C@@H]1C[N+](=O)[O-] (stereo not given in full),x,x,x,x,3%,x
CCNC(=O)C(=O)N/N=C/c1cc([N+](=O)[O-])ccc1O,-94*,-7%,0%,10%,25µM*,-92*
Cc1cc(Cl)ccc1NC(=O)CCC(=O)N/N=C/c1cc([N+](=O)[O-])ccc1O,-26,-15%,8%,4%,-2%,u
O=C1/C(=C/Nc2ccc3c(c2)OCO3)CCc2ccccc21,4,u,5%,-13%,14µM*,-14
CCC(=O)NC(C)c1cc(Cl)c2cccnc2c1O (stereo not given),x,x,x,7%,x,x
NC(=S)N/N=C/c1c(O)ccc2ccccc12,x,0%,x,-12%,7.1µM*,-91*
COc1ccc(CNC(=O)Cn2ccc3cc(S(=O)(=O)N4CCCCC4)ccc32)c(OC)c1,x,4%,x,x,x,x
O=C1c2c(O)cc(O)cc2O[C@H](c2ccc(O)c(O)c2)[C@@H]1O,x,-21%,3%,4%,14µM*,x
C[C@H](Cc1ccc(O)c(O)c1)[C@@H](C)Cc1ccc(O)c(O)c1,x,x,x,-4%,14µM*,x
Cc1cc(NC(=O)CCc2ccc(C)o2)no1,-18,-18%,3%,-4%,-2%,-77*
COc1ccc(N2CC(C(=O)N/N=C/c3c[nH]c4ccccc34)CC2=O)cc1 (stereo not given),-12,-16%,-1%,-7%,2%,-3
C/C(=N\NC(=O)CSCc1ccc([N+](=O)[O-])cc1)c1ccccc1,-11,u,-1%,-24%,10%,-1
Cc1cc(C(=O)OCC(=O)NC2CCCCC2C)c2ccccc2n1 (stereo not given),1,x,x,5%,x,-2
